A selection: hits, their analogues and other compounds. The true share with any hit is near 6.9%.
Mdm2 MdmX PPI: disrupts the human Mdm2-MdmX interaction; O15151+Q00987; SaOS-2 split-luciferase Mdm2/MdmX complementation, luminescence; inhibition, % at 8 µM; 3% of 330,000 active; AID 485346;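 active means inhibition of at least 50% at 8 µM in the primary screen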
MPTP block: permeability transition pore inhibition; isolated mouse mitochondria, Ca2+ swelling absorbance, 30 min; inhibition, % at 10 µM; 1.4% of 360,000 active;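 active means inhibition of 50% or more, scaled per plate between neutral and stimulator controls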;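 further: 0% = DMSO wells given calcium and 100% = 1 mM EGTA wells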
CSC inhib: blocks cancer stem cells. cancer stem cell-like cells viability, luminescence. inhibition, % at 7.5 µM. 1.1% of 300,000 active; in the data active means inhibition above about 75%; tested in HMLE shEcad cells
Beta cell apopt: beta cell apoptosis inhibition | INS-1E cytokine-induced death, ATP luminescence, 48 h; percent of positive-control rescue, neutral wells zero | protection from apoptosis, % (test concentration not listed) | 0.8% of 300,000 active;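 active means Every replicate reaches about 75%, or at least half do and their mean reaches it too, limit read from the data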;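 further: 0% = cytokine-treated negative control wells and 100% = positive control rescue; higher means more ATP so stronger rescue from cytokine killing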
GRIN3A LBD mod: NR3A (human) ligand-binding domain modulation; NR3A LBD differential scanning fluorimetry, Tm shift; 0% = protein alone, 100% = glycine-bound protein; AID 1259313; Tm shift relative to glycine control, % at 25 µM; 2.5% of 340,000 active;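 active means melting temperature shift of at least 10% of the positive control shift, at one fixed dose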
SKKanGAS inh: SKKanGAS growth inhibition; S. pyogenes SKKanGAS, kanamycin growth, BacTiter-Glo, 6 h; 1.3% of 300,000 active; AID 1662; inhibition, % at 7.5 µM;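 active means mean replicate score, as percent of positive control median, at least 50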;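 further: strain carries kanamycin resistance gene driven by streptokinase promoter and grows in 40 µg/ml kanamycin; loss of luminescence reflects streptokinase promoter inhibition or plain growth inhibition; 0% = median of DMSO wells and 100% = positive control at its reference dose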
Rh123 counter: membrane potential counter-screen of mitochondrial pore inhibitors; 78% of 5,000 active; inhibition, % at 10 µM; isolated mitochondria, Rhodamine 123 fluorescence; shares compounds with MPTP block; AID 624504; in the data active means inhibition above about 22%;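 further: 0% = DMSO vehicle and 100% = positive control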
MPTP swell DR: dose response confirmation of mitochondrial permeability transition pore inhibitors; shares compounds with MPTP block; 58% of 780 active; AID 651561; IC50, µM; isolated mitochondria swelling, absorbance; in the data active means IC50 below about 20 µM
MPTP counter DR: MPTP inhibitor counter-screen activity, dose response; isolated mitochondria counterscreen, fluorescence read-out; IC50, µM; 49% of 780 active; shares compounds with MPTP block; in the data active means IC50 below about 80 µM
Starred values were filed as active, the others as inactive; x = no result shown.

SMILES	Mdm2 MdmX PPI	MPTP block	CSC inhib	Beta cell apopt	GRIN3A LBD mod	SKKanGAS inh	Rh123 counter	others
Cc1ccc(S(=O)(=O)C(C#N)c2nc3ccccc3nc2N2CC(C)OC(C)C2)cc1C (centres undefined)	16	44	40	18	-3	19	x
CCC(C(=O)NC1C(=O)N2C(C(=O)O)=C(CSc3nnc(C)s3)CSC12)c1ccccc1 (centres undefined)	15	-1	-2	-9	-4	x	x
COc1ccc(NCC(=O)n2c(C)c(C)c3ccccc32)cc1OC	15	2	4	-1	0	-2	x
N#Cc1c(NC(=O)c2ccccc2Cl)n(Cc2ccccc2)c2nc3ccccc3nc12	x	51*	112*	106*	7	x	51*
Cc1nnc(NC(=O)CSc2n[nH]c(-c3ccccc3C)n2)s1	-15	96*	-12	0	-2	-2	-8	MPTP swell DR=>100;MPTP counter DR=>80
Cc1ccc2c(c1)c1c(n2CC(O)CNC(C)(C)C)CCCC1 (centres undefined)	x	70*	x	x	-5	x	-18	MPTP swell DR=13*;MPTP counter DR=>80
O=C1COc2ccccc2C(c2nc3ccccc3[nH]2)N1Cc1ccccc1 (centres undefined)	x	1	x	x	x	x	x
Cc1ccc(-n2cc(C(=O)c3cc(Cl)ccc3O)cc(C#N)c2=O)cc1	-1	93*	-14	7	2	11	84*
CC1(C)Cc2c(sc3nc(=S)[nH]c(N)c23)CO1	15	x	-22	-5	x	0	x
Cc1ccc(C)c(NC(=S)NCCSc2ccc(Cl)cc2)c1	13	76*	17	-3	-5	6	90*
CC(=O)N(C)c1ccc(NC(=O)c2cnn(C)c2)cc1	9	70*	-2	1	0	1	4
Cc1ccccc1Sc1ncnc2onc(C)c12	17	2	4	-12	-4	-7	x
Cc1ccccc1CNC(=O)C1CCCN(c2nnc(C)c3c(C)n(-c4ccccc4)nc23)C1 (centres undefined)	33	1	11	11	-4	3	x
CC1(C)CC[C@]2(C(=O)n3ccnc3)CC[C@]3(C)[C@H](C(=O)C=C4[C@@]5(C)C=C(C#N)C(=O)C(C)(C)[C@@H]5CC[C@]43C)[C@@H]2C1	x	-3	x	x	0	x	x
CCOC(=O)C1(Cc2ccc(Cl)cc2)CCN(C(C)Cc2ccc(O)c(OC)c2)CC1 (centres undefined)	10	95*	6	x	-3	2	95*
O=C(NCc1csc2ccc(Cl)cc12)Nc1ccccc1	21	85*	26	0	23*	6	75*
C=CCOc1ccc(/C=C/C(=O)OCC(=O)NCC(=O)Nc2c(C)cc(C)cc2C)cc1	7	2	-13	-1	0	-4	x
N#Cc1ccc(NC(=O)NN2CCCCCC2)cc1	x	102*	x	x	7	x	87*
OC(c1cc(-c2cccc(Cl)c2)nc2ccccc12)C1CCCCN1 (centres undefined)	x	82*	x	x	-1	x	-19	MPTP swell DR=3.6*;MPTP counter DR=29*
O=C(Nc1ccc(Br)cc1Br)C1CC(=O)N(Cc2ccccc2)C1 (centres undefined)	19	1	x	0	-4	-5	x
CCc1nc(N2CCCC2)c(C#N)c2c1CCCC2	-19	0	10	-3	0	10	x
Cc1ccc(S(=O)(=O)/N=C(/Nc2ccc([N+](=O)[O-])cc2[N+](=O)[O-])c2ccccc2)cc1	8	86*	40	9	1	x	92*
O=C(NCCCN1CCCC1=O)c1cccc(S(=O)(=O)Nc2ccccc2Cl)c1	-22	-2	3	-3	2	x	x
N#CC(C#N)=NNc1ccc(S(=O)(=O)N2CCCC2)cc1	13	99*	2	-9	7	12	90*
O=[N+]([O-])c1ccc(Nc2c3ccccc3nc3ccccc23)cc1	20	80*	x	x	5	18	77*
C[n+]1ccc(/C=N/Nc2nc(Cl)c(C#N)c(Cl)c2Cl)cc1	23	103*	-7	x	1	91*	76*
Cc1cc(OCC(=O)Nc2cccc(S(=O)(=O)NC3=NCCCCC3)c2)ccc1Cl	25	87*	-4	-23	-7	4	86*
C/C(=N\OC(=O)Nc1ccccc1)c1cnn(-c2cc(C(F)(F)F)cc(C)n2)c1C	23	3	-8	-11	-28	-8	x
COc1cc(/C=C2/SC(=S)N(CCC(=O)Nc3ccc(C(=O)O)cc3)C2=O)cc(OC)c1OC	14	0	0	-1	1	32	x
